A selection: hits, their analogues and other compounds. The true share with any hit is near 12%.
Sfp PPTase inh – qHTS Assay for Inhibitors of Bacillus subtilis Sfp phosphopantetheinyl transferase (PPTase); 4'-phosphopantetheinyl transferase ffp (Bacillus subtilis), Q9F4F7; Biochemical Sfp PPTase activity, qHTS; Potency, µM, inactives show largest response in the series, negative = inhibition, actives largely listed as inhibitors; 310,000 tested, 3.5% active;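 further: the enzyme is Sfp with the accession as filed and its product quenches rhodamine fluorescence; 0% = enzyme reaction without inhibitor and -100% = no enzyme wells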
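Reaction rates are the 30-min fluorescence difference (ex 525, em 598 nm) in wells containing 15 nM Sfp, 5 uM rhodamine-CoA and 12.5 uM BHQ-2-YbbR at pH 7.6 with 10 mM MgCl2.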
L3MBTL1 inh – qHTS Assay for the Inhibitors of L3MBTL1. Lethal(3)malignant brain tumor-like protein 1 (Homo sapiens), Q9Y468. AlphaScreen L3MBTL1–H3K9me1 peptide binding. Potency, µM (top dose mostly 57.1 µM), for inactives: at the top dose activity, negative = inhibition, usual class: inhibitors. 230,000 tested, 0.66% active. AID 485360, 2010; further: on the % scale 0 is the no-effect control and ±100 the full control effect; nearly all actives have a fitted effect of over 60% in size
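AlphaScreen assay: L3MBTL1 (50 nM final) was preincubated 30 min at room temperature with biotinylated H3(1-15)K9me1 peptide (75 nM final), then 30 min with library compounds; streptavidin donor and nickel chelate acceptor beads (10 ug/mL final) added, 30 min dark.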
G9a inh – qHTS Assay for Inhibitors of Histone Lysine Methyltransferase G9a; G9a H3K9 monomethylation, AlphaScreen, 2 h; AID 504332, 2011; Potency, µM (series often up to 102 µM), without a hit: at the highest dose activity, negative = inhibition, usual class: inhibitors; 350,000 tested, 8.8% active; further: on the % scale 0 is the no-effect control and ±100 the full control effect; nearly all actives have a fitted effect of over 75% in size
Target sequence (Q96KQ7 913-1193 limits assumed): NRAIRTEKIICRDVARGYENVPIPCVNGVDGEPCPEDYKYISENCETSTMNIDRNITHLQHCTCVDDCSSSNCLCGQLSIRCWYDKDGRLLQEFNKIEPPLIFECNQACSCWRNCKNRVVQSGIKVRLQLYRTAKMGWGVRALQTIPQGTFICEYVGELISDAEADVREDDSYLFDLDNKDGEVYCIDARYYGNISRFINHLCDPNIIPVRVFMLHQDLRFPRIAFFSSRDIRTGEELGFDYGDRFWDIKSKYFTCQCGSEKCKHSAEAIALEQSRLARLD
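Compounds were preincubated with 20 nM G9a for 15 min, after which biotinylated H3K9 peptide (500 nM) and SAM (20 uM) started a 2 h room-temperature reaction. Monomethylated product was quantified by antibody-based AlphaScreen chemiluminescence.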
BAZ2B block – qHTS Assay for Inhibitors of BAZ2B; Potency, µM (top dose mostly 114 µM), for inactives: top-dose activity change, negative = inhibition, actives largely listed as inhibitors; AlphaScreen BAZ2B-H3K14Ac peptide displacement; 360,000 tested, 4.4% active; Bromodomain adjacent to zinc finger domain protein 2B (Homo sapiens), Q9UIF8; further: on the % scale 0 is the no-effect control and ±100 the full control effect; nearly all actives have a fitted effect of over 60% in size
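In this displacement format the biotinylated H3(5-23) peptide acetylated at Lys14 serves as ligand at 50 nM, with BAZ2B at 50 nM in PBS pH 7.4 containing 0.01% Tween-20. Donor and acceptor beads are 10 ug/mL final.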
HP1b binding inh – HTS for Inhibitors of HP1-beta Chromodomain Interactions with Methylated Histone Tails | Chromobox protein homolog 1 (Homo sapiens), P83916 | AlphaScreen HP1-beta / biotin-H3K9me3 peptide binding | Potency, µM (titrated, usually from 114 µM), without a hit: at the top dose activity change, negative = inhibition, hits mostly inhibitors | 390,000 tested, 0.56% active | AID 540317, 2011; further: nearly all actives have a fitted effect of over 70% in size
Target sequence (P83916 whole entry, looked up): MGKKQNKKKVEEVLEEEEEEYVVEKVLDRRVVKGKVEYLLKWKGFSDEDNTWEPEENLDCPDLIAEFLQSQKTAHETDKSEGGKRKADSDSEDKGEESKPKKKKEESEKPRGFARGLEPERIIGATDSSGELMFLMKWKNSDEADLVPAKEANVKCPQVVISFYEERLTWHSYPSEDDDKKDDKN
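AlphaScreen: HP1-beta (50 nM) preformed 30 min with biotin-H3(1-18)K9me3 peptide (50 nM) in PBS pH 7.4, 0.01% Tween-20. Compound added for 30 min at RT, then streptavidin donor/nickel chelate acceptor beads (10 ug/mL) for 30 min.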
JMJD2A Tudor inh – qHTS Assay for Inhibitors of JMJD2A-Tudor Domain. AID 504339, 2011. Lysine-specific demethylase 4A (Homo sapiens), O75164. Potency, µM (titrated, usually from 114 µM), inactives show top-dose activity change, negative = inhibition, usual class: inhibitors. AlphaScreen JMJD2A-Tudor / H3K4me3 peptide binding. 390,000 tested, 4.4% active; further: on the % scale 0 is the no-effect control and ±100 the full control effect; nearly all actives have a fitted effect of over 50% in size
Numbers without * were called inactive; ? = inconclusive; · = not tested or not shown; [ ] = another dose, or the depositor's remark. The call rests on the fitted dose curve; in most records, active means well fitted curve in the direction sought with a large enough effect; inconclusive means small, poorly fitted or top-dose-only effect, or another doubt; inactive means no such curve, though single readings can be large; an effect the other way counts as inactive or inconclusive. Potency means the concentration at half of the fitted maximal effect.

SMILES	Sfp PPTase inh	L3MBTL1 inh	G9a inh	BAZ2B block	HP1b binding inh	JMJD2A Tudor inh
N#CC1=C(N)SC(N)=C(C#N)C1Cc1ccccc1	?	8%	?	-5%	14%	?
CCN(CC)CCCNC(=O)C(=O)Nc1ccc2nc3n(c(=O)c2c1)CCCCC3	·	·	-8%[59 µM]	-18%	40%	8%
CCOCCCn1c(=S)[nH]c2cc(C(=O)N3CCC(C(N)=O)CC3)ccc2c1=O	-24%	10%	35µM*	?	19%	8.9µM*
CCOC(=O)c1c(-c2ccc(C)cc2)csc1NC(=O)c1cc(=O)c2ccc(C)cc2o1	·	·	-20%[59 µM]	-3%	15%	-7%
CCN(CC)S(=O)(=O)c1cccc(-c2n[nH]c(=S)n2C(C)COC)c1 (stereo unspecified)	4%	·	10µM*	13%	11%	3.5µM*
CCOc1ccc(NC(=S)Nc2ccc(OCc3ccccc3)cc2)cc1	15%	-19%	3%[59 µM]	?	-3%	-22%
CN1C(=O)c2ccc(N3CCCC3)cc2C1=O	1%	43%	53%	53%	120%	44%
Nc1nc2c(ncn2C2OC(COC(=O)c3ccccc3)C(OC(=O)c3ccccc3)C2OC(=O)c2ccccc2)c(=O)[nH]1 (stereo unspecified)	-22%	·	·	·	·	·
CCOc1cccc2sc(=NC(=O)CCS(=O)(=O)c3ccc(F)cc3)n(C)c12	·	-2%	1%[59 µM]	11%	11%	-20%
O=C(Nc1ccc([N+](=O)[O-])cc1Cl)c1cc(Cl)cc(Cl)c1O	·	·	·	·	-28%	45µM*
CCNc1nc(NCc2ccc(F)cc2)c2cnn(C)c2n1	·	·	-4%[59 µM]	-12%	20%	50µM*
O=c1[nH]c(=O)n(C2CC(O)C(CO)O2)cc1Br (stereo unspecified)	·	·	·	·	-12%	79µM*
COc1cccc(C(=O)Nc2cc(Cl)c(O)c(Cl)c2)c1	8%	-1%	45µM*	-24%	21%	-15%
COc1cc(-c2nc3cnccn3c2Nc2ccc3c(c2)OCCO3)ccc1O	-10%	-13%	?	2%	0%	-35%
CC(C)(C)OC(=O)CNC(=O)c1nc[nH]c1C(=O)N1CCNCC1	·	7%	22%[2.33 µM]	79µM*	35%	?
CCCCn1c(N)c(N(CCOC)C(=O)CSc2nnc(-c3ccco3)n2CC)c(=O)[nH]c1=O	·	2%	·	·	45%	-15%
N#CCCn1c(=O)c(-c2cc(F)cc(F)c2)nc2cnc(Oc3cccc(Cl)c3)nc21	0%	·	-3%[12.7 µM]	·	·	·
CCOC(=O)c1c(NC(=O)CC)sc(C(C)=O)c1C	40µM*	9%	25µM*	?	-16%	17%
Cc1cc(S(=O)(=O)c2ccc([N+](=O)[O-])cn2)ccc1Br	·	·	·	·	32%	-12%
Cc1ccoc1C(=O)NCc1occc1C(=O)O	10%	?	45µM*	?	-3%	?
Cc1ccc(S(=O)(=O)CC#CCOC(=O)c2ccc([N+](=O)[O-])cc2)cc1	50µM*	-1%	?	?	·	·
c1ccc(CN2CCN(c3nc(N4CCOCC4)c4ccccc4n3)CC2)cc1	·	·	·	·	111%	-9%[57.1 µM]
Cc1nc(-c2ccccc2)sc1CCNC(=O)C(=O)Nc1ccc2c(c1)OCO2	·	·	2%[59 µM]	-1%	24%[57 µM]	3%
O=C(c1ccccc1)c1c(O)cc(-c2ccccc2)oc1=O	13%	?	?	56µM*	?	?
